Values joined by “and” are separate entries in the source; they are usually repeats but may differ in a detail not shown here. Identical values can stand only once. Inconclusive results are not listed. The source holds several records for some structures; these can differ, active in one and inactive in another. Active and inactive are the calls of the source. Unless noted, calls come from the whole dose curve; as a rule, active = well fitted curve in the direction sought with a large enough effect; inconclusive = small, poorly fitted or top-dose-only effect, or another doubt; inactive = no such curve, though single readings can be large; an effect the other way counts as inactive or inconclusive.
What was measured:
[1] = qHTS Assay for Lipid Storage Modulators (AID 1519; calls by dose curve; note: potency is the fitted concentration of half-maximal effect; for activity change, negative = inhibition: % is set by controls: 0 for no effect and ±100 for the full control effect); conditions: Drosophila S3 cells, BODIPY lipid droplet/cell ratio, laser cytometry, cells loaded with oleic acid
Procedure, shortened: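 Cells seeded at 5,000 per well were treated with compounds over a concentration series and loaded with oleic acid (400 uM, as added). Lipid droplet fluorescence (488 nm excitation, 500-530 nm channel) was read by laser-scanning cytometry and normalized to 20 uM Triacsin C.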

[2] = qHTS for differential inhibitors of proliferation of Plasmodium falciparum line 7G8 (AID 1815); conditions: Plasmodium falciparum 7G8 proliferation inhibition; series mostly up to 28.7 µM;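 note: parasite growth measured after three days of incubation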; note: potency is the fitted concentration of half-maximal effect;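 for activity change, negative = inhibition: plate controls were vehicle wells for no effect and reference inhibitor wells for full effect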
[3] = qHTS for differential inhibitors of proliferation of Plasmodium falciparum line GB4 (AID 1816); conditions: Potency: Plasmodium falciparum GB4 proliferation inhibition; series mostly up to 28.7 µM;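 note: parasite growth measured after 72 h incubation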; note: potency is the fitted concentration of half-maximal effect;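 for activity change, negative = inhibition: 0% = vehicle DMSO and -100% = reference inhibitor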
[4] = qHTS for differential inhibitors of proliferation of Plasmodium falciparum line 3D7 (AID 1876); note: potency is the fitted concentration of half-maximal effect; conditions: P. falciparum 3D7 proliferation inhibition; series mostly up to 28.7 µM
[5] = qHTS for differential inhibitors of proliferation of Plasmodium falciparum line D10 (AID 1877); conditions: series mostly up to 28.7 µM;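 note: parasites grown with compound for 72 h before DNA staining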; note: potency is the fitted concentration of half-maximal effect;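 for activity change, negative = inhibition: plate controls were vehicle wells for no effect and reference inhibitor wells for full effect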
[6] = qHTS for differential inhibitors of proliferation of Plasmodium falciparum line Dd2 (AID 1882); conditions: Potency: Plasmodium falciparum Dd2 proliferation inhibition; series mostly up to 28.7 µM; note: nearly all actives have a fitted effect of over 65% in size; note: potency is the fitted concentration of half-maximal effect;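 for activity change, negative = inhibition: plate controls were DMSO vehicle for no effect and 0.29 µM artemisinin for full effect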
Procedure, shortened: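 SYBR Green DNA fluorescence (ex 485, em 535 nm) after overnight lysis quantifies parasite growth; compound exposure lasted 72 h at 37 C on infected red cells at 2.5% hematocrit, 0.3% parasitemia (final). Artemisinin 0.29 uM and vehicle wells define normalization.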

[7] = qHTS for differential inhibitors of proliferation of Plasmodium falciparum line W2 (AID 1883); conditions: Potency: Plasmodium falciparum W2 proliferation inhibition; series mostly up to 28.7 µM;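 note: parasites grown with compound for 72 h before lysis and staining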; note: potency is the fitted concentration of half-maximal effect;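 for activity change, negative = inhibition: 0% = vehicle wells and -100% = control inhibitor wells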
[8] = qHTS for differential inhibitors of proliferation of Plasmodium falciparum line HB3 (AID 1886); conditions: Potency: Plasmodium falciparum HB3 proliferation inhibition; series mostly up to 28.7 µM;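 note: parasites grown with compound for 72 h before SYBR Green readout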; note: potency is the fitted concentration of half-maximal effect;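 for activity change, negative = inhibition: plate controls were vehicle for no effect and reference inhibitor for full effect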
[9] = target: DNA repair nuclease/redox regulator APEX1 (Homo sapiens) (UniProt P27695); assay: qHTS Validation Assay for Inhibitors of the Human Apurinic/apyrimidinic Endonuclease 1 (APE1) (AID 1705;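 note: TAMRA fluorescence gain over two minutes as APE1 cuts a quenched THF abasic duplex; % is set by controls: 0 for no effect and ±100 for the full control effect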); conditions: purified APE1 endonuclease activity, fluorescence, titration; series mostly up to 57.1 µM
Procedure, shortened: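 Substrate: 50 nM final fluorophore/quencher THF-abasic duplex. Enzyme preincubated with compounds 15 min, RT. Progress derived from fluorescence difference, third minus first kinetic read.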

[10] = target: Endonuclease 4 (Escherichia coli (strain K12)) (UniProt P0A6C1); assay: Counterscreen for APE1 Inhibitors: qHTS Validation Assay for Inhibitors of Endonuclease IV (AID 1708); note: % is set by controls: 0 for no effect and ±100 for the full control effect; conditions: E. coli endonuclease IV, DNA cleavage fluorescence; series mostly up to 57.1 µM
Procedure, shortened: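 Conditions: 2 nM enzyme, 50 nM TAMRA/BHQ-2 substrate, pH 7.5 Tris buffer with 2 mM MgCl2, RT. Compound preincubation 15 min; readout three fluorescence reads 60 s apart, third-minus-first.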

[11] = measured here: cell count channel max response
[12] = measured here: lipid channel max response

Sequence of DNA repair nuclease/redox regulator APEX1 (Homo sapiens) (P27695 whole entry, looked up): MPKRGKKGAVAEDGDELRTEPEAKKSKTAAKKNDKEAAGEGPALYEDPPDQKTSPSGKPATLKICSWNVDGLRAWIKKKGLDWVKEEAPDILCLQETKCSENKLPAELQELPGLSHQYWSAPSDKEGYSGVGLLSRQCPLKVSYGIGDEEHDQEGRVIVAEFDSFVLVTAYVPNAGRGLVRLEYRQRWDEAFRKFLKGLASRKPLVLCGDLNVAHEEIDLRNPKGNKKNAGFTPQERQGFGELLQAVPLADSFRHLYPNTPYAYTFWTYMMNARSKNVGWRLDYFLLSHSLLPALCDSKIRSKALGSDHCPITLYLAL

SMILES | activity change, negative = inhibition ([1]; at 57.5 µM (top of the series)) | max response [1, 11] | max response [1, 12] | Potency [1] | Potency [2] | Potency [3] | Potency [4] | Potency [5] | Potency [6] | Potency [7] | Potency [8] | outcome [9] | outcome [10] | activity change, negative = inhibition ([1]; at 25.7 µM (top of the series))
CC(C)CC(N(C)C)C1(c2ccc(Cl)cc2)CCC1 (centres undefined) | 0.545% (inactive) | 5.29% | 6.62% |  |  |  |  |  |  |  |  |  |  | 
O=c1c(O)c(-c2ccc(O)c(O)c2)oc2cc(O)cc(O)c12 | 8.54% (inactive) | -77.5% and 18.5% | -93.3% and 29.8% | 39.8 µM (active) | 3.55 µM (active) | 2.51 µM (active) | 3.55 µM (active) | 7.08 µM (active) | 8.91 µM (active) | 4.47 µM (active) | 2.82 µM (active) |  |  | 
COc1ccccc1N1CCNCC1 | 3.26% (inactive) and 0.382% (inactive) | 10.9% and -13.3% | 15.1% and -12.9% |  | inactive |  | inactive |  | inactive |  | inactive | inactive | inactive | 
CC(C)C(=O)Nc1ccc([N+](=O)[O-])c(C(F)(F)F)c1 | 9.96% (inactive) | -6.26% and 5.61% | -1.94% and 19.5% |  |  |  |  |  |  | 12.6 µM (active) | 14.1 µM (active) |  |  | -0.701% (inactive)
Cc1cccc(C)c1NC1=NCCCS1 | 0.68% (inactive) | 4% and -18.4% | 4.95% and -18.3% |  | 7.94 µM (active) | 14.1 µM (active) | inactive | inactive |  | 5.01 µM (active) | inactive | inactive | inactive | 0.794% (inactive)
O=[N+]([O-])c1cc([As](=O)(O)O)ccc1O | 3.89% (inactive) | -1.97% and 10% | 0.435% and 19.2% |  |  |  |  |  |  |  |  |  |  | 0.724% (inactive)
CC(C)=CCOc1c2occc2cc2ccc(=O)oc12 | 17.7% (inactive) | 5.47% | 25.6% |  |  |  |  |  |  |  |  |  |  | 
CCn1cc(C(=O)O)c(=O)c2ccc(C)nc21 |  | 0.0975% | 0.934% |  |  |  |  |  |  |  |  | inactive | inactive | 1.82% (inactive)
CC[N+]1(C)CCCC(OC(=O)C(O)(c2ccccc2)c2ccccc2)C1 (centres undefined) | 8.59% (inactive) | 5.8% | 23.3% |  |  |  |  |  |  |  |  |  |  | 
Fc1ccc(C(OCCN2CCN(CCCc3ccccc3)CC2)c2ccc(F)cc2)cc1 |  | -18.7% | -16.6% |  | 3.98 µM (active) | 3.98 µM (active) | 7.08 µM (active) | 12.6 µM (active) | 7.94 µM (active) | 2.82 µM (active) | 4.47 µM (active) | inactive |  | -2.3% (inactive)
c1ccc(C2CC2)c(OCC2=NCCN2)c1 | 8.25% (inactive) | 15.2% | 26.1% |  |  | 12.6 µM (active) | inactive | inactive |  | 8.91 µM (active) | inactive | inactive | inactive | 
NCC(CC(=O)O)c1ccc(Cl)cc1 (centres undefined) | 7.61% (inactive) | 16.5% | 28.7% |  | inactive | inactive | inactive | inactive | inactive | inactive | inactive | inactive | inactive | 
CC(C)=CC1C(C(=O)OCc2cccc(Oc3ccccc3)c2)C1(C)C (centres undefined) | 8.71% (inactive) | 10.5% | 23.2% |  |  |  |  |  |  |  |  |  |  | 
CN1C[C@H](CNC(=O)OCc2ccccc2)C[C@@H]2c3cccc4c3c(cn4C)C[C@H]21 | 1.3% (inactive) | -34% | -33% |  | 5.01 µM (active) | 7.08 µM (active) | 2.51 µM (active) | 11.2 µM (active) | 10 µM (active) | 3.98 µM (active) | 11.2 µM (active) | inactive |  | 
NCC1(CC(=O)O)CCCCC1 | 1.35% (inactive) | -7.98% and 4.74% | -6.8% and 4.42% |  | inactive | inactive | inactive | inactive | inactive | inactive | inactive | inactive | inactive | -2.01% (inactive)
c1ccc2c(c1)OCC(C1=NCCN1)O2 (centres undefined) | 0.671% (inactive) | 8.3% | 9.22% |  | 8.91 µM (active) |  |  | inactive |  | 12.6 µM (active) |  | inactive | inactive | 
Clc1ccc(COC(Cn2ccnc2)c2ccc(Cl)cc2Cl)cc1 (centres undefined) | -5.83% (inactive) | -16.9% | -20.8% |  |  |  |  |  |  |  |  |  |  | 
Cc1cc2c(C(C)C)c(O)c(O)c(C=O)c2c(O)c1-c1c(C)cc2c(C(C)C)c(O)c(O)c(C=O)c2c1O | -15.2% (inactive) | -14.5% | -19.7% |  |  |  |  |  |  |  |  |  |  | 
CN(C)C(=O)C(CCN1CCC(O)(c2ccc(Cl)cc2)CC1)(c1ccccc1)c1ccccc1 | -2.05% (inactive) | -1% | -2.23% |  |  |  |  |  |  |  |  |  |  | 
Nc1ccncc1 | -5.36% (inactive) and 3.03% (inactive) | -7.26% and -3.5% | -10.8% and 8.53% |  | inactive | inactive | inactive | inactive | inactive | inactive | inactive | inactive | inactive | 
NCCc1cc(O)c(O)cc1O | 7.71% (inactive) | 5.57% | 16.6% |  |  |  |  |  |  |  |  |  |  | 
CCCN1CCC[C@@H]2Cc3[nH]ncc3C[C@H]21 | -0.922% (inactive) | -11.1% and 10.4% | -11.8% and 9.61% |  |  |  |  |  |  |  |  |  |  | -0.566% (inactive)
Cc1ncc(CNC(=O)N(CCCl)N=O)c(N)n1 | 4.94% (inactive) | 9.89% | 18% |  | inactive | inactive | inactive | inactive | inactive | inactive | inactive | inactive | inactive | 

From PubChem BioAssay (NCATS)
